Data: PubChem BioAssay (NCI)
About 83,000 compounds went through this panel and 20% of them were active in at least one assay; those are over-represented in the sample as a whole.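 96-well plates, one dose, 48 hours. Percent growth reported; active if below 10.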 Unmarked numbers belong to inactive results. The source made the active and inactive calls.

Legend:
Assay in all cases: NCI-60 one-dose screen, 48 h (100 = growth as untreated, 0 = no growth, -100 = all killed)
SK-MEL-2 melanoma = details: 10 µM unless noted
EKVX NSCLC = details: 10 µM unless noted
SN12C renal = details: 10 µM unless noted
UO-31 renal = details: 10 µM unless noted
ACHN renal = details: 10 µM unless noted
A498 renal = details: 10 µM unless noted
CCRF-CEM leukemia = details: 10 µM unless noted
MOLT-4 leukemia = details: 10 µM unless noted
TK-10 renal = details: 10 µM unless noted
CAKI-1 renal = details: 10 µM

Row | SMILES | growth (SK-MEL-2 melanoma) | growth (EKVX NSCLC) | growth (SN12C renal) | growth (UO-31 renal) | growth (ACHN renal) | growth (A498 renal) | growth (CCRF-CEM leukemia) | growth (MOLT-4 leukemia) | growth (TK-10 renal) | growth (CAKI-1 renal)
1 | CN(C)c1ccc2cc(-c3nc4ccccc4s3)c(N)nc2c1 | 51.5% | 67.7% | 48.5% | 51.8% | 102% | 38.2% | 6.43% (active) | 22.4% | – | –
2 | O=c1c2ccccc2sc2c(NCCN3CCOCC3)nc3ccccc3c12 | 102% | 70.9% | 59.4% | 47.6% | 43.5% | 43.7% | 36.3% | 37% | – | –
3 | Cc1ccn2cc(Cc3cc(=O)oc4c3ccc3ccccc34)c(=O)nc2c1 | 80.6% | 92.5% | 96.4% | – | 95.5% | 111% | 95.8% | – | 124% | –
4 | C=C1C(=O)O[C@H]2[C@H]1CC/C(C(=O)Nc1ccc(OC)c(C(N)=O)c1O)=C\CC[C@@]1(C)O[C@@H]21 | 71.3% | 73.4% | 61.1% | 37.8% | – | 78.3% | 3.64% (active) | 13.9% | – | –
5 | Cn1c(I)c(C#C[Si](C)(C)C)c(=O)[nH]c1=O | 60.7% | 86.5% | 32.8% | – | -28.4% (active) | 130% | -61.6% (active) | -59.7% (active) | 82.3% | -79% (active)
6 | O=C(NOC1OC(CO)C(O)C(O)C1O)Nc1ccccc1 (configuration not stated) | 98.3% | 102% | 91.6% | – | 101% | 120% | 91% | 79.7% | 109% | 92.1%
7 | C=CCn1c(SCC(=O)Nc2ccc(/C(C)=N\O)cc2)nnc1-c1cc(-c2ccc(OC)cc2)nc2ccccc12 | 22.3% | 42.5% | 44.4% | – | 28.9% | 38.7% | 15% | 1.81% (active) | 37.5% | –
8 | Cn1cnc([N+](=O)[O-])c1N1c2ccncc2Sc2ccncc21 | 94.2% | 78.8% | 113% | – | 75.8% | 93.1% | 94.7% | – | 132% | 85.7%
9 | COc1ccc2c(c1)C(=O)/C(=C/c1ccc(OCC(=O)c3ccc(Cl)cc3)cc1)O2 | 87% | 82% | 92.2% | – | 98.8% | 148% | 29% | 20% | 132% | -53.4% (active)
10 | Cc1ccc(-c2cn3cc([N+](=O)[O-])ccc3n2)cc1 | 71.5% | 67.4% | 75.3% | 57.2% | 73.4% | 57.6% | 52.6% | 57.6% | – | –
11 | S=c1[nH]nc(Cn2c3ccccc3c3ccncc32)o1 | 96.6% | 106% | 102% | 97.3% | 98.3% | 97.3% | 84.6% | 93.8% | – | –
12 | COc1ccc(-c2nnc(SCC(=O)Nc3ccc(C(=O)/C=C/c4ccccc4)cc3)o2)cc1OC | 98% | 100% | 103% | 83.9% | – | 95.7% | 102% | 89.1% | – | –
13 | COc1ccc(Cl)cc1NC(=O)c1cc2c(n1C)-c1nc(NC(=O)C(C)(C)C)sc1CC2 | 79.7% | 76.2% | 107% | 53.5% | – | 94% | 98.5% | 72.5% | – | –
14 | CC(=O)Oc1ccc(C(OC(C)=O)OC(C)=O)cc1 | 104% | 94.1% | 102% | 89.8% | – | 92.3% | 94.5% | 91.1% | – | –
15 | C#C[C@H](O)/C=C/CCCCCCC#C[C@H](O)CC[C@@H](O)C#CCCCCCC/C=C/[C@@H](O)C#C | 92.7% | 90.2% | 69.1% | -82.6% (active) | – | 102% | -37.3% (active) | – | – | –
16 | N#Cc1c2c(c(N)[nH]c1=O)C(=O)NC2(O)c1ccccc1 (configuration not stated) | 97.9% | 98.1% | 113% | 89.1% | – | 106% | 100% | 95.4% | – | –
17 | CCCCN(CCCC)c1ccc(C(=N)c2ccc(N(C)C)cc2)cc1 | -69.6% (active) | -11.9% (active) | -30% (active) | – | -2.72% (active) | 9.81% (active) | 1.04% (active) | 1.79% (active) | -5.56% (active) | -28.9% (active)
18 | Nc1nccc(=S)[nH]1 | 97.7% | 101% | 101% | 98.3% | – | 108% | 113% | 92.8% | – | –
19 | Cc1cc(SCc2ccc(Cl)cc2Cl)nc(SCc2ccc(Cl)cc2Cl)n1 | 103% | 88.5% | 112% | 97.5% | – | 98.7% | 108% | 104% | – | –
20 | COc1ccc(-c2[nH]c3ccccc3c2/C=C(\C#N)S(=O)(=O)c2ccccc2)cc1 | 76.5% | 14.1% | 42.2% | – | 51% | 2.31% (active) | 8.07% (active) | 6.08% (active) | 91.7% | -14.3% (active)
21 | C=CCOc1ccc(/C(Cl)=N/N=C(\Cl)c2cc(OC)c(OC)c(OC)c2)cc1 | 71.8% | 88.7% | 84.1% | 68% | – | 76.8% | 34% | 30.8% | – | –
22 | O=C(/C=C/c1ccco1)c1cccc(Nc2nc(Nc3ccccc3)nc(Nc3ccccc3)n2)c1 | 83.9% | 77.8% | 98.6% | – | 95.5% | -34.7% (active) | 56.4% | 61.7% | 141% | 92.8%
23 | O=C(CSc1nnc(-c2ccccc2)o1)Nc1ccc(C(=O)/C=C/c2ccccc2)cc1 | 99.2% | 79.7% | 81.7% | 55.7% | – | 83.8% | 55.5% | 59% | – | –
24 | COc1cc(Nc2ncccc2C(=O)Nc2nc3ccc(F)cc3s2)cc(OC)c1OC | 75.3% | 22% | 63.2% | – | 79.9% | 62.2% | 29.7% | 74.5% | 114% | 18.4%
25 | COc1ccc(Cl)cc1NC(=O)c1cc2c([nH]1)-c1nc(N)sc1CCC2 | 98% | 92.5% | 97.4% | 79.4% | – | 95.9% | 86.7% | 62% | – | –
26 | CC(=O)N1N=C2N(Cc3ccccc3)C(=O)c3c(sc4c3CCCC4)N2C1c1cn(-c2ccccc2)nc1-c1ccc(Cl)cc1 (configuration not stated) | 98% | 87.9% | 103% | – | 96.6% | 103% | 92.4% | 86.3% | 102% | 101%
27 | C#CC(=O)/C=C/CCCCCCC#CC(=O)CCC(=O)C#CCCCCCC/C=C/C(=O)C#C | 82.1% | 25.4% | -24.5% (active) | -90.7% (active) | – | 93.4% | -45.5% (active) | -32.2% (active) | – | –
28 | NC(=S)NNC1CCCCC1 | 97.3% | 89.9% | 95.7% | 72.6% | – | 100% | 84.9% | 70.9% | – | –
29 | COC(=O)c1ccc(NC(N)=NCC(C)(C)COc2ccc(C(F)(F)F)cc2)nc1 | 79.9% | 45.5% | 51.3% | 41.1% | – | 74.2% | 15.7% | 9.32% (active) | – | –
30 | Nc1ncnc2c1c(-c1ccc(Oc3ccccc3)cc1)nn2C[C@H]1SSC[C@@H]1O | -46.5% (active) | 25.3% | 54.5% | 17.4% | 33.4% | 27.9% | -15.8% (active) | -51.2% (active) | – | –
